# Data taken from the supplement of paper PMC6992640.
# Structures can show the parent of a compound that is named as a salt. ± gives the standard deviation of the averaged measurements.
# What was measured:
# Assay in all cases: cell viability (% of vehicle); higher = less cytotoxic
# Details in all cases: 10 µM; 72 h
# [1] = test system: HCI01 (cells of a triple-negative basal-like breast cancer xenograft)
# [2] = test system: HCI03 (cells of an ER-positive luminal breast cancer xenograft)
# [3] = test system: HCI09 (cells of a triple-negative luminal androgen receptor type breast cancer xenograft)
# [4] = test system: HCI11 (cells of an ER-positive luminal breast cancer xenograft)
# [5] = test system: HCI13 (cells of an ER-positive luminal breast cancer xenograft)
# [6] = test system: HCI16 (cells of a triple-negative basal-like breast cancer xenograft)
# [7] = test system: UCD52 (cells of a triple-negative basal-like breast cancer xenograft)
# [8] = test system: WHIM2 (cells of a triple-negative basal-like breast cancer xenograft)
# [9] = test system: WHIM30 (cells of a triple-negative basal-like breast cancer xenograft)
# 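Also: PDX cells carrying CMV promoter-driven luciferase, viability read as total photon flux per second by IVIS imaging following D-luciferin, vehicle control 0.1% DMSO.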
Structure (SMILES),cell viability [1],cell viability [2],cell viability [3],cell viability [4],cell viability [5],cell viability [6],cell viability [7],cell viability [8],cell viability [9]
CCCCCCCCCCCCCCCCCCCCCCO [Docosanol (Abreua)],82.8 ± 2.5,93.4,82.5 ± 8,95.6,97.3 ± 27,84.5,76.5 ± 11,81.8 ± 19,102 ± 3
CC(=O)O.CC(=O)O.CCC(C)CC(C)CCCCCCCCC(=O)NC1CC(O)C(NCCN)NC(=O)C2C(O)CCN2C(=O)C(C(O)CCN)NC(=O)C(C(O)C(O)c2ccc(O)cc2)NC(=O)C2CC(O)CN2C(=O)C(C(C)O)NC1=O (stereo not given) [Caspofungin Acetate],58.7 ± 28,115,84.5 ± 9.6,84.4,88 ± 5.7,115,71.4 ± 2.7,94.1 ± 40,119 ± 2.4
Cn1c(=O)c2c(ncn2CC2OCCO2)n(C)c1=O [Doxofylline],110 ± 27,117,95.6 ± 12,100,82.8 ± 4.8,105,96.4 ± 3.6,102 ± 11,100 ± 9
CC(O)C1C(=O)N2C(C(=O)O)=C(SC3CNC(CNS(N)(=O)=O)C3)C(C)C12 (stereo not given) [Doripenem],91.4 ± 3.9,103,143 ± 73,106,99.2 ± 19,85.2,82.7 ± 7.5,93.3 ± 19,90.3 ± 15
CN(N=O)C(=O)NC1C(O)OC(CO)C(O)C1O (stereo not given) [Streptozocin],105 ± 4.3,123,104 ± 6.3,99.5,89.38 ± 0.52,113,83.17 ± 0.58,85 ± 16,123.9 ± 1.1
N#CC1CC2CC2N1C(=O)C(N)C12CC3CC(CC(O)(C3)C1)C2 (stereo not given) [Saxagliptin],95 ± 7.6,145,82.1 ± 5.7,89.2,85.7 ± 7,93.8,97.4 ± 5.6,123 ± 7.2,98 ± 2.8
Nc1ncnc2c1ncn2C1OC(CO)C(O)C1O (stereo not given) [Vidarabine],64.8 ± 36,136,90.1 ± 5.1,86.9,106 ± 6.1,96.1,80.5 ± 2.9,105 ± 19,153 ± 7.4
Nc1ccn([C@@H]2O[C@H](CO)[C@@H](O)C2(F)F)c(=O)n1 [Gemcitabine HCl],96.1 ± 22,109,93 ± 23,103,89.6 ± 16,107,133 ± 24,75.7 ± 7.1,105 ± 14
N=C(N)c1ccc(OCCCCCOc2ccc(C(=N)N)cc2)cc1.O=S(=O)(O)CCO.O=S(=O)(O)CCO [Pentamidine isethionate],98.1 ± 3.2,104,27.495 ± 0.0084,74.7,180 ± 61,87.7,91.2 ± 2.3,85.2 ± 19,113 ± 7.6
Cc1[nH]c(=O)c(C#N)cc1-c1ccncc1 [Milrinone],124 ± 0.28,117,96.6 ± 32,102,98 ± 13,94,90.5 ± 4.6,101 ± 10,106 ± 18
CC(=O)O.NC(N)=NN=Cc1c(Cl)cccc1Cl [Guanabenz Acetate],134 ± 24,122,83.5 ± 5.4,108,101 ± 12,158,76.9 ± 2.8,109 ± 16,110 ± 20
CC(C)OC(=O)C(C)(C)Oc1ccc(C(=O)c2ccc(Cl)cc2)cc1 [Fenofibrate],108 ± 18,106,93.6 ± 4.2,92.1,87.5 ± 35,135,89.1 ± 14,109 ± 1.6,137 ± 9.3
CC(C)n1c(C=CC(O)CC(O)CC(=O)O)c(-c2ccc(F)cc2)c2ccccc21 (stereo not given) [Fluvastatin],91.2 ± 13,130,65.7 ± 18,162,192 ± 10,109,59.3 ± 12,48.9 ± 2.5,139 ± 14
O=c1ncnc2[nH][nH]cc1-2 [Allopurinol],111 ± 8.6,132,94.3 ± 13,110,98.9 ± 12,103,84.5 ± 3.3,97.49 ± 0.5,122 ± 8.1
O=C1CCc2cc(OCCCCc3nnnn3C3CCCCC3)ccc2N1 [Cilostazol],133 ± 7.6,125,78.2 ± 12,106,126 ± 24,93.7,80.8 ± 7.3,191 ± 27,125 ± 25
CCCN(CCC)C(=O)C1=Cc2ccc(-c3ccc(C(=O)N4CCCC4)cc3)cc2NC(=N)C1 [Motolimod (VTX-2337)],100 ± 41,97.5,32.1 ± 0.89,63.6,76.6 ± 7,105,66 ± 3.8,71 ± 15,100 ± 12
CNC(=O)C(NC(=O)C(CC(C)C)C(O)C(=O)NO)C(C)(C)C (stereo not given) [Marimastat],138 ± 9.7,111,78.3 ± 3,118,72.6 ± 8.9,127,101 ± 16,105 ± 10,117 ± 13
CC(C)(C(=O)O)c1ccc(C(O)CCCN2CCC(C(O)(c3ccccc3)c3ccccc3)CC2)cc1.Cl (stereo not given) [Fexofenadine HCl],127 ± 32,129,115 ± 1.6,96.4,131 ± 6.2,120,87.7 ± 9.4,84.5 ± 14,108 ± 14
CCOC(=O)[C@H](CCc1ccccc1)N[C@@H](C)C(=O)N1[C@H](C(=O)O)C[C@H]2CCCC[C@@H]21 [Trandolapril],121 ± 2.9,148,115 ± 11,98.7,124 ± 12,130,112 ± 20,109 ± 14,174 ± 15
CCNC1CC(C)S(=O)(=O)c2sc(S(N)(=O)=O)cc21.Cl (stereo not given) [Dorzolamide HCl],100 ± 4.5,111,96.8 ± 21,130,121 ± 5.2,98.2,71.8 ± 5.1,105 ± 8.4,89.3 ± 6.7
